# According to the supplement of paper PMC6555819:
# System: THRa:RXRa (NR concentration 90 nM, RXRa partner concentration 90 nM)
# Experiment: PBM binding z-score (relative to random genomic background probes); higher = stronger binding; sequences stand for … in GC…GCGATTGACAGCGTAGAATGAAGG
# Outline: (§1)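 Antibodies against each partner of ligand-free nuclear receptor dimers (one per run) detected binding on custom Agilent 4×180K protein-binding microarrays after 1 h incubation. The double-stranded probes had 34-nt variable regions carrying direct-repeat seeds, single-nucleotide variants, half-site ablations and random human genomic background sequences. Binding z-scores, from regression-normalized fluorescence, use the random background probes as reference.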
row,Sequence,PBM binding z-score
1,TAGCCTAGGTCATGCGGTCCAGTATAGTGTCGGC,3
2,CAAACTAGGTCACTGGAAGGTCAAAGTCCGCATG,4.3
3,TCTCGGAGGACACGAAAGGTCAGAGCCCGACATC,3.67
4,CCTTACGGGTCAAGGTTCTAGCACGGGTGGTACG,2.39
5,ACCGACAGGTGAGTGAAGGTAACTCAGCTGGACG,1.56
6,TCTATTACTTGATTAGGGCAACCGAAACAGCGGA,0.792
7,CCTGCTAGGTCAATGGTCAGCAAAAGCAGCTCGC,2.16
8,CCTATTAGTTGACCATAAGGGGAACCGAAGCTCG,0.633
9,ACTAGTTGGTCAGCTGAAGTCACACACAATTCGG,0.346
10,TCTTGTAGATCAATAGAGGTTCAGAAAGTGCGCT,0.501
11,CTGCCTAGGTCAGGGCCAGTATAGGAGGAACGTT,1.88
12,ACTCGGAGGACAAAGGTCAGAGCCACGCCAGTGA,3.55
13,CGAACGAGGGCGTGAGTTGATAGCAAATGCCGAT,0.142
14,GGTACAGGGTCAGCTAGAGGCCAGAGTATGGAAA,3.07
15,TCTATTAGTTGAAGGGCTACCGACGAGTCCGTTT,-0.151
16,AGAATGAGCTTATTAAGATCAGGGAATTGCGGTC,-0.273
17,ACAGACAGGTGATGAAGGTGACTCAGGCTATCAT,1.01
18,ATCTCTAGGTAAAGTTCAGTGAGAGATCGATAGA,1

# System: THRa homodimer (NR concentration 90 nM)
# Experiment: as above
# Outline: as §1
row,Sequence,PBM binding z-score
1,TCTCGGAGGACACGAAAGGTCAGATCTCGACATC,1.45
2,CCTCGGAGGACAGAGGGTCAGAGCTGTCCGCTTT,-0.314
3,ATCTCTAGGTAAGACTCAGTTTAGTGAAGAACGC,0.619
4,ATCGAAAGGTCGAAGGTGAGTATCCCCACCCGAA,0.377
5,AATACAGGGGCATCGTAGGCCAGAGTACGCACAG,-0.358
6,CGTCCAAGGTCAAGTTCAGTGAAAGAGACTCGAA,2.87
7,CGTCCAAGGCCAGCAGGTCAGTGAAAGCGACGTG,0.193
8,GATACAGGGTCAAGGCTAGAGTACGCGTATTGAT,1.23
9,TGTCTAAGTTCAAAGGTAACGTAAGTATCCACAC,0.485
10,TCAGACAGGTGAATGTAACTCAGGTACGCAGTCG,0.15
11,TGAATGAGGGTATAAGATCAGGGAACGTTGCAAA,-0.277
12,CCTATCAGTTGACCATAAGGGCAACCGAAGCTCG,1.26
13,CCTTACGGGTCACTGACACGTTATAGCATTTGGA,0.436
14,CCAGACAGGTGAGAAGATAACTCAGCCTCGATTA,-0.477
15,CAAACTAGGTCACCAAAGGTCAAAGTCGAATGAC,2.46
16,CAGCCTAGGTCAGGGCCGGTATAGGAGGAACGTT,0.2
17,AGAATGAGGTTATACGTAGATCAGGCAAGAAAGT,0.402
18,GCAGACAGGTGAAACGCATGTAACTCAGGGTGGC,-0.704
19,TCTATTAGTTGATTAGGGCACCCGAAACAGCGGA,0.582
20,AGTCAACGTTCATCTAGGTAACGTAAGATATGCT,-0.132

row,Sequence,PBM binding z-score
1,GCTTGAAGATCAAGGTTAAGAAAGACTAAGCTAA,-0.36
2,AGAATGACGTTATTAAGATCAGGGAATTGCGGTC,-0.892
3,TAGCCTAGGTCATGCGGTCCAGTATAGTGTCGGC,1.32
4,CAAACTAGGTCACTGGAAGGTCAAAGTCCGCATG,2.43
5,TCTCGGAGGACACGAAAGGTCAGAGCCCGACATC,1.25
6,CCTTACGGGTCAAGGTTCTAGCACGGGTGGTACG,0.0737
7,ACCGACAGGTGAGTGAAGGTAACTCAGCTGGACG,-0.918
8,TCTATTACTTGATTAGGGCAACCGAAACAGCGGA,0.73
9,CCTGCTAGGTCAATGGTCAGCAAAAGCAGCTCGC,0.37
10,CCTATTAGTTGACCATAAGGGGAACCGAAGCTCG,0.694
11,ACTAGTTGGTCAGCTGAAGTCACACACAATTCGG,-0.0517
12,TCTTGTAGATCAATAGAGGTTCAGAAAGTGCGCT,-0.823
13,CTGCCTAGGTCAGGGCCAGTATAGGAGGAACGTT,0.182
14,ACTCGGAGGACAAAGGTCAGAGCCACGCCAGTGA,0.686
15,CGAACGAGGGCGTGAGTTGATAGCAAATGCCGAT,-0.691
16,GGTACAGGGTCAGCTAGAGGCCAGAGTATGGAAA,0.717
17,TCTATTAGTTGAAGGGCTACCGACGAGTCCGTTT,-0.0569
18,AGAATGAGCTTATTAAGATCAGGGAATTGCGGTC,-0.456
19,ACAGACAGGTGATGAAGGTGACTCAGGCTATCAT,-0.00476
20,ATCTCTAGGTAAAGTTCAGTGAGAGATCGATAGA,0.0803

# System: VDR homodimer (NR concentration 270 nM)
# Experiment: as above
# Outline: as §1
row,Sequence,PBM binding z-score
1,TCTCGGAGGACACGAAAGGTCAGATCTCGACATC,1.13
2,CCTCGGAGGACAGAGGGTCAGAGCTGTCCGCTTT,-0.0777
3,ATCTCTAGGTAAGACTCAGTTTAGTGAAGAACGC,0.252
4,ATCGAAAGGTCGAAGGTGAGTATCCCCACCCGAA,0.132
5,AATACAGGGGCATCGTAGGCCAGAGTACGCACAG,1.15
6,CGTCCAAGGTCAAGTTCAGTGAAAGAGACTCGAA,4.75
7,CGTCCAAGGCCAGCAGGTCAGTGAAAGCGACGTG,-0.465
8,GATACAGGGTCAAGGCTAGAGTACGCGTATTGAT,2.36
9,TGTCTAAGTTCAAAGGTAACGTAAGTATCCACAC,3.83
10,TCAGACAGGTGAATGTAACTCAGGTACGCAGTCG,0.463
11,TGAATGAGGGTATAAGATCAGGGAACGTTGCAAA,0.159
12,CCTATCAGTTGACCATAAGGGCAACCGAAGCTCG,0.554
13,CCTTACGGGTCACTGACACGTTATAGCATTTGGA,0.844
14,CCAGACAGGTGAGAAGATAACTCAGCCTCGATTA,-0.188
15,CAAACTAGGTCACCAAAGGTCAAAGTCGAATGAC,3.85
16,CAGCCTAGGTCAGGGCCGGTATAGGAGGAACGTT,-0.454
17,AGAATGAGGTTATACGTAGATCAGGCAAGAAAGT,0.719
18,GCAGACAGGTGAAACGCATGTAACTCAGGGTGGC,-0.736
19,TCTATTAGTTGATTAGGGCACCCGAAACAGCGGA,0.203
20,AGTCAACGTTCATCTAGGTAACGTAAGATATGCT,-0.282

row,Sequence,PBM binding z-score
1,GCTTGAAGATCAAGGTTAAGAAAGACTAAGCTAA,-0.116
2,AGAATGACGTTATTAAGATCAGGGAATTGCGGTC,-0.318
3,TAGCCTAGGTCATGCGGTCCAGTATAGTGTCGGC,1.54
4,CAAACTAGGTCACTGGAAGGTCAAAGTCCGCATG,3.86
5,TCTCGGAGGACACGAAAGGTCAGAGCCCGACATC,1.26
6,CCTTACGGGTCAAGGTTCTAGCACGGGTGGTACG,1.51
7,ACCGACAGGTGAGTGAAGGTAACTCAGCTGGACG,-1
8,TCTATTACTTGATTAGGGCAACCGAAACAGCGGA,0.603
9,CCTGCTAGGTCAATGGTCAGCAAAAGCAGCTCGC,0.312
10,CCTATTAGTTGACCATAAGGGGAACCGAAGCTCG,0.895
11,ACTAGTTGGTCAGCTGAAGTCACACACAATTCGG,0.0981
12,TCTTGTAGATCAATAGAGGTTCAGAAAGTGCGCT,1.37
13,CTGCCTAGGTCAGGGCCAGTATAGGAGGAACGTT,-0.173
14,ACTCGGAGGACAAAGGTCAGAGCCACGCCAGTGA,1.13
15,CGAACGAGGGCGTGAGTTGATAGCAAATGCCGAT,0.785
16,GGTACAGGGTCAGCTAGAGGCCAGAGTATGGAAA,1.14
17,TCTATTAGTTGAAGGGCTACCGACGAGTCCGTTT,1.04
18,AGAATGAGCTTATTAAGATCAGGGAATTGCGGTC,-0.554
19,ACAGACAGGTGATGAAGGTGACTCAGGCTATCAT,-0.102
20,ATCTCTAGGTAAAGTTCAGTGAGAGATCGATAGA,1.28
